Screening data from PubChem.
Most compounds without a hit are left out; they make up all but 4.7% or so of the library.
PABP polyA inh – PABP poly(A) RNA binding inhibitors, primary screen, biochemical, fluorescence polarization, uHTS; inhibition, % at 35 µM; AID 2014, 2009; Polyadenylate-binding protein 1 (Homo sapiens), P11940; 290,000 tested, 1% active;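 also: calls also rest on retests at 20 µM and on dose response follow-up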
eIF4H inh – human eIF4H binding inhibitors, primary screen, translation initiation inhibitor project, biochemical, uHTS, fluorescence polarization; Eukaryotic translation initiation factor 4H (Homo sapiens), Q15056; 290,000 tested, 0.94% active; eIF4H fluorescence polarization binding assay; AID 2012, 2009; inhibition, % at 35 µM;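 also: calls also rest on retests at 20 µM and on dose response follow-up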
ALR H2O2 inh – inhibitors of human ALR sulfhydryl oxidase, primary screen, biochemical, H2O2 detection, HRP-luminol luminescence, single point | 290,000 tested, 3.8% active | inhibition, % (concentration not given with the values) | FAD-linked sulfhydryl oxidase ALR (Homo sapiens), P55789 | purified ALR, DTT oxidation;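 active = mean replicate inhibition above about 79%, with every replicate also reaching it, limit read from the data; inconclusive = only one of the two criteria met; inactive = mean below limit and not every replicate reaching it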
UBC9 SUMO inh – inhibitors of in vitro SUMOylation cascade, primary screen, biochemical, HTRF, uHTS; AID 2006, 2009; 290,000 tested, 0.36% active; inhibition, % at 35 µM; HTRF SUMOylation assay, SAE1/SAE2 + UBC9; SUMO-conjugating enzyme UBC9 (Homo sapiens), P63279; in the data active = inhibition above about 50%, passing the limit was not always enough; inconclusive = no clear call, values can overlap the other calls
Target sequence (P63279 whole entry, looked up): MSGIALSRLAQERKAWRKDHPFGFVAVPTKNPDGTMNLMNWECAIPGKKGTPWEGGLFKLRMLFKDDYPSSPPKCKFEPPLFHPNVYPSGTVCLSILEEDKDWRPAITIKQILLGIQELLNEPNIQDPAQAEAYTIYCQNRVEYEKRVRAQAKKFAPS
PABP1 MLLE inh – inhibitors of PABP1 MLLE–PAM2 peptide binding, primary screen, biochemical, fluorescence polarization, FITC-PAM2, GST-MLLE; 360,000 tested, 0.36% active; inhibition, % at 20 µM; Polyadenylate-binding protein 1 (Homo sapiens), P11940; AID 588489, 2011; in the data active = inhibition above about 35%, passing the limit was not always enough;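 also: plate controls were DMSO wells with GST-MLLE for no effect and wells lacking GST-MLLE protein for full effect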
Efflux pump inh – inhibitors of Candida efflux pumps in yeast, primary screen, S. cerevisiae, Nile Red, multiplex. S. cerevisiae Candida pump triplex. inhibition, % at 10 µM. 330,000 tested, 0.44% active;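 active = plate passing quality check with inhibition over a set limit, or well fluorescence over plate mean plus 4 SD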;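 also: Nile Red retained in pooled yeast measured as flow cytometry median fluorescence; 0% = buffer negative control and 100% = Enniatin B positive control; higher means more Nile Red kept so more efflux inhibition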
* marks the source's active call; other numbers are inactive results; ? = inconclusive; . = not tested or not shown. Unless noted, no rule for the calls is given here.

SMILES	PABP polyA inh	eIF4H inh	ALR H2O2 inh	UBC9 SUMO inh	PABP1 MLLE inh	Efflux pump inh
COc1ccc(/C=N/NC(=O)c2cccc(OC(F)(F)C(F)F)c2)cc1O	7	-1	96*	2	2	0
CC1CCCCC1n1c(-c2cccnc2)n[nH]c1=S (stereo not given)	2	-6	87*	5	17	0
Cc1cccc(NC(=O)c2nc[nH]c2C(=O)Nc2cc(Br)ccc2F)c1	.	.	.	.	-5	.
Cc1nn(C)c(Cl)c1C(=O)NCC(=O)NCc1ccccc1	6	-1	-4	-11	2	0
O=C(Nc1ccc2c(c1)nc1n2CCOC1)c1ccco1	-6	-5	.	0	12	0
COc1ccc(NS(=O)(=O)c2cccc(C(=O)NNC(=O)c3cc(S(N)(=O)=O)ccc3OC)c2)cc1	.	.	.	.	3	0
Cc1cc(Br)ccc1NC(=O)CN(C)C(=O)C1CCN(c2ncnc3sc(C)c(C)c23)CC1	.	.	.	.	-10	.
CC(C)Oc1ccc2ccccc2c1CNC[C@H]1O[C@@H](n2cnc(C(N)=O)n2)[C@H](O)[C@@H]1O	.	.	.	.	13	.
CCOc1ccccc1C(=O)NCC(=O)NNC(=O)c1csc(N2CCOCC2)n1	.	.	.	.	6	.
Cc1ccn2c(NCc3ccccc3)c(-c3cccs3)nc2c1	2	-2	34	19	-1	0
O=C(Nc1nc2c(s1)CCCC2)c1ccc(Br)s1	-10	1	98*	-2	-5	0
CCCCOc1ccc(-c2c(C#N)c(N)[nH]c(=S)c2C#N)cc1	16	-5	88*	11	23	0
Cc1c(CC(=O)O)c(=O)oc2c(C)c3occ(-c4ccc(Br)cc4)c3cc12	29	-2	7	10	-7	0
CC(=O)Nc1ccc(NC(=O)CC(c2ccccc2)c2ccccc2)cc1	2	-18	-11	0	-4	0
Cc1[nH]c2c(C)cccc2c1CC(=O)O	54	7.2*	30	24	-4	0
CCCC(=O)N1CCCC(c2cc(C(=O)NCc3ccc(F)cc3)no2)C1 (stereo not given)	.	.	.	.	-3	.
Cc1cnc(SCc2ccc(Cl)cc2Cl)[nH]c1=O	5	-1	-27	21	-9	0
Cc1nc2ncnn2c(N2CCCC(C(=O)Nc3ccc4c(c3)CCC4)C2)c1C (stereo not given)	4	-6	92*	20	11	0
CC1CCN(Cc2c(C(=O)N/N=C/c3cc(Cl)ccc3O)nnn2-c2nonc2N)CC1	-4	6	.	82*	-3	0
Cc1cc(C(=O)Nc2nc3c(C)cccc3s2)c(C)o1	7	-6	95*	-1	1	0
CC/C(=N/OC(=O)c1cccc(C)c1)C(=O)c1cccs1	-1	6	91*	-1	5	0
CN(c1cccc(Cl)c1)S(=O)(=O)c1cccc(C(=O)NC2=NCCS2)c1	3	1	98*	-21	-8	0
CCOc1ccc(N=c2scc(-c3ccccc3)n2CCO)cc1	-6	-9	25	10	-14	0
Cc1nc2ccccc2n1CCc1nc2c3ccccc3nc(=S)n2[nH]1	-3	-2	92*	-1	-35	0
Clc1ccc(CSc2nnc(-c3cccnc3)n2Cc2ccco2)c(Cl)c1	-2	-14	97*	33	-34	0
SMILES	PABP polyA inh	eIF4H inh	ALR H2O2 inh	UBC9 SUMO inh	PABP1 MLLE inh	Efflux pump inh
Cc1noc(/C=C/c2cccs2)c1S(=O)(=O)N1CCC(C(=O)NCCCN2CCC(C)CC2)CC1	1	-6	-21	6	-11	0
CCc1noc(C)c1C(=O)Nc1nc2c(C)cccc2s1	.	.	.	.	-15	0
COc1ccc(-c2noc(CCC(=O)NCCc3ccccc3)n2)cc1	-4	-6	-1	16	5	0
CCc1ccc(NC(=O)CSc2nccn(-c3ccc4c(c3)OCCO4)c2=O)cc1	.	.	.	.	30	.
O=C1CCC/C(=N/NC(=O)c2ccc(NS(=O)(=O)c3cccs3)cc2)C1	-12	1	82*	10	3	0
Cc1ccc(-c2cc(-c3ccc(F)cc3)nc(N)c2C#N)o1	20	25	.	11	-5	0
O=C(NC(=S)NCCC1=CCCCC1)c1ccccc1Br	13	8	-1	-6	45*	0
CC1CCN(CCCNC(=O)c2ccc(CSCc3cccc(Cl)c3)o2)CC1	-13	-1	99*	5	8	0
CCn1c2ccccc2c2cc(NC(=O)C(C)C)ccc21	-9	-8	1	17	-13	0
C[C@@H]1O[C@@H](OC[C@H]2O[C@@H](Oc3c(-c4ccc(O)c(O)c4)oc4cc(O)cc(O)c4c3=O)[C@H](O)[C@@H](O)[C@@H]2O)[C@H](O)[C@H](O)[C@H]1O	19*	61*	99*	7	-7	0
COc1ccccc1N1CCN(C(c2cccs2)C(C)NC(=O)C(=O)N2CCCCC2)CC1 (stereo not given)	-2	3	74	-20	-8	0
CCN(CC)C(=O)C1=C(C)N(Cc2ccc(OC)cc2)C(=O)C(CC(=O)NC(c2ccccc2)c2ccccc2)C1 (stereo not given)	.	.	.	.	11	.
COCCN1C[C@@H](CO)O[C@@H](n2cnc3c(N4CCN(CCO)CC4)ncnc32)C1	.	.	.	.	9	.
CC(Cc1ccc(O)c(O)c1)C(C)Cc1ccc(O)c(O)c1 (stereo not given)	.	.	99*	.	.	0
Nc1cc(-c2ccccc2)nn1S(=O)(=O)c1ccc(Br)cc1	0	7	99*	0	-3	0
CS(=O)(=O)NCCSc1cc(C(F)(F)F)nc2ccccc12	84*	64*	20	21	0	0
CC(=O)C1=C(O)C(=O)N(c2cccnc2)C1c1cccc([N+](=O)[O-])c1 (stereo not given)	2	1	-6	26	9	0
CCNC(=O)Oc1ccc[nH]c1=O	24	16	-106	88*	-7	0
Nc1cccc2c(=O)c3ccccc3[nH]c12	92*	92*	52	9	-51	1
COc1ccccc1NC(=O)/C=C\c1ccco1	6	6	64	2	7	0
Cc1oc(-c2ccccc2F)nc1CS(=O)(=O)CC(=O)NCCCN1CCN(C)CC1	6	-2	-1	9	-1	1
O=C(O)CCC(=O)N1N=C(c2c(-c3ccccc3)c3cc(Cl)ccc3[nH]c2=O)CC1c1cccs1 (stereo not given)	-7	2	0	24	-4	0
